The source of these data is paper PMC7862700, “An all-to-all approach to the identification of sequence-specific readers for epigenetic DNA modifications on cytosine”.

Experiment in all cases: DAPPL (digital affinity profiling via proximity ligation, sequencing); 10 mM Tris-HCl pH 7.5, 50 mM NaCl, 1 mM DTT, 4% glycerol, room temperature, 30 min; GST-TFs on glutathione beads, 16-mer random dsDNA library, 0.1% formaldehyde crosslink after washing; high values mean tight binding
One experiment deals with T1, FLI1 (Homo sapiens, UniProt Q01543 1-452).
T1 sequence: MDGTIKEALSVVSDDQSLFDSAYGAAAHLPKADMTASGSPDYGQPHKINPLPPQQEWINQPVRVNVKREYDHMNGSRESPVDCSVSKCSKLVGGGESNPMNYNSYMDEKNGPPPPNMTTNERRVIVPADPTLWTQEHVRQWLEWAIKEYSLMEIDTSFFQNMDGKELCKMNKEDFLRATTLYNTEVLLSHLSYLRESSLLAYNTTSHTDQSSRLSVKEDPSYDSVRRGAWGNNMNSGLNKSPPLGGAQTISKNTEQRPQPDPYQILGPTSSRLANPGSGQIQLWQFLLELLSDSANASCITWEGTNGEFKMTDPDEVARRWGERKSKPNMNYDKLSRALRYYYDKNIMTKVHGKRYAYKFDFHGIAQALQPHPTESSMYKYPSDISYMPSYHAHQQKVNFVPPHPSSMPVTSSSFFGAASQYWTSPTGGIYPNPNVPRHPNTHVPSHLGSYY
The following applies: protein: recombinant; tags: N-terminal GST; dsDNA, one strand shown. The method, boiled down: (§1)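 Each value of binding signal is a hexamer's read frequency for a factor divided by the same hexamer's frequency in the tag-only sample. Barcoded, bead-captured GST fusions of human transcription factors made in yeast were pooled with that sample and incubated with 200 nmole of a random double-stranded 16-mer DNA library in Tris/NaCl/DTT/glycerol buffer at room temperature for 30 min. Washing, 0.1% formaldehyde crosslinking, proximity ligation, PCR and Illumina NextSeq500 sequencing followed.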

A further experiment deals with T2, ELK1 (Homo sapiens, UniProt P19419 1-428).
T2 sequence: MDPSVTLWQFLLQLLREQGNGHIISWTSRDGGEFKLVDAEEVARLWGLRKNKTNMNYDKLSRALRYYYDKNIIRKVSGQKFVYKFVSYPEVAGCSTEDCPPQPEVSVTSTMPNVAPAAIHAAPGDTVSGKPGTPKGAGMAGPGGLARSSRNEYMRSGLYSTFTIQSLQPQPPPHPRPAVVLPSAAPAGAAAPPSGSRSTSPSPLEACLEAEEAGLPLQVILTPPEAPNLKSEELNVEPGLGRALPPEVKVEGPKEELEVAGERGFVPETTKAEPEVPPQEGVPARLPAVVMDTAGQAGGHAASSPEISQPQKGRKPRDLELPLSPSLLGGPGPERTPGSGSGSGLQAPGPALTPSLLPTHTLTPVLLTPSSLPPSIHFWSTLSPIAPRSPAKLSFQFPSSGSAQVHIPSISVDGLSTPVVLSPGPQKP
The conditions noted are these: protein: recombinant; tags: N-terminal GST; dsDNA, one strand shown. Put shortly: as §1

For a further experiment, the target named is T3, ERG (Homo sapiens, UniProt P11308 1-479).
T3 sequence: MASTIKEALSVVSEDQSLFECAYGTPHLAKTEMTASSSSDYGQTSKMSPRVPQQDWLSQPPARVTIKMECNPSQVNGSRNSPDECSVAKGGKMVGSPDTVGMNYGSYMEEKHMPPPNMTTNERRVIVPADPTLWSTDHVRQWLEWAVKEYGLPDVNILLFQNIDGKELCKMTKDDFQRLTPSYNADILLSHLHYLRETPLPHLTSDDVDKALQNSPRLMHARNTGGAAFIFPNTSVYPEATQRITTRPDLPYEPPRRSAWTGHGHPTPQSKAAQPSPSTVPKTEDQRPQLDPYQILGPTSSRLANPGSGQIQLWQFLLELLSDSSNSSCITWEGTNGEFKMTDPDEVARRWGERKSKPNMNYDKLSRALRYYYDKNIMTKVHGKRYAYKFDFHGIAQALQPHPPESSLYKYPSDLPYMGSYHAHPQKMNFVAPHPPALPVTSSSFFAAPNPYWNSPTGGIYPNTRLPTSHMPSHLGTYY
The following applies: protein: recombinant; tags: N-terminal GST; dsDNA, one strand shown. Put shortly:
as §1

A further experiment concerns the target ELF1 (Homo sapiens, UniProt P32519 1-619). The following applies: protein: recombinant; tags: N-terminal GST; dsDNA, one strand shown. The method, boiled down:
as §1

The next experiment deals with T4, EHF (Homo sapiens, UniProt Q9NZC4 1-300).
T4 sequence: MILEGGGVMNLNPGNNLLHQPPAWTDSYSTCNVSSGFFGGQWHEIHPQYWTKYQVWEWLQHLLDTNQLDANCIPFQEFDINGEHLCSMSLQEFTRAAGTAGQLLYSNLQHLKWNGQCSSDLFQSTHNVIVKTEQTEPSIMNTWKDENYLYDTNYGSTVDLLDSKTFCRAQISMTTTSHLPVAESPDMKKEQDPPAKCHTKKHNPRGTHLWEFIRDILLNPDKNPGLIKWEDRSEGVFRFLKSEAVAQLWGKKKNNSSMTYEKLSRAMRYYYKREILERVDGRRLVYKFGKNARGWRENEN
The following applies: protein: recombinant; tags: N-terminal GST; dsDNA, one strand shown. Put shortly:
as §1

Another experiment concerns the target SPI1 (Homo sapiens, UniProt P17947 1-270). The conditions noted are these: protein: recombinant; tags: N-terminal GST; dsDNA, one strand shown. The method, boiled down:
as §1

A further experiment deals with SPIB (Homo sapiens, UniProt Q01892 1-262). The following applies: protein: recombinant; tags: N-terminal GST; dsDNA, one strand shown. Put shortly: as §1
SPIB, sequence (Q01892 whole entry): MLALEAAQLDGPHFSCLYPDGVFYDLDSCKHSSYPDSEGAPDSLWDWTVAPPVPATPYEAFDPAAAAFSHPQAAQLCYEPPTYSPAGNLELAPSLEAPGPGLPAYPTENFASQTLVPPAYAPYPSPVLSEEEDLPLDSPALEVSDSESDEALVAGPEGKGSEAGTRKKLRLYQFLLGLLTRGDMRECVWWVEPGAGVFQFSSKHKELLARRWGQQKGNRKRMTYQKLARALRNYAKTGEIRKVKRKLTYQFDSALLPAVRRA
The next experiment deals with T5, ELK3 (Homo sapiens, UniProt P41970 1-407).
T5 sequence: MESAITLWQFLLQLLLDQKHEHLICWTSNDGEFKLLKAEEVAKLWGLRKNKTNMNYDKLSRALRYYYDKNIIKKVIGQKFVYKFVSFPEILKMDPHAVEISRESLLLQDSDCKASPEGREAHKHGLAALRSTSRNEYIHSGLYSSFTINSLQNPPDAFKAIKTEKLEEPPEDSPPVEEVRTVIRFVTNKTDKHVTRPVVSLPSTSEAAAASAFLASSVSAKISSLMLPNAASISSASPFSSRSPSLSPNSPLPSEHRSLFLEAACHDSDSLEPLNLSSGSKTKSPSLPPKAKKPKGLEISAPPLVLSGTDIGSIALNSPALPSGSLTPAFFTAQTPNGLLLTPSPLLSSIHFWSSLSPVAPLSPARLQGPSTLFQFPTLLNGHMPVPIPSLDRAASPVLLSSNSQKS
The following applies: protein: recombinant; tags: N-terminal GST; dsDNA, one strand shown. The method, boiled down: as §1

The target in another experiment is T6, FEV (Homo sapiens, UniProt Q99581 1-238).
T6 sequence: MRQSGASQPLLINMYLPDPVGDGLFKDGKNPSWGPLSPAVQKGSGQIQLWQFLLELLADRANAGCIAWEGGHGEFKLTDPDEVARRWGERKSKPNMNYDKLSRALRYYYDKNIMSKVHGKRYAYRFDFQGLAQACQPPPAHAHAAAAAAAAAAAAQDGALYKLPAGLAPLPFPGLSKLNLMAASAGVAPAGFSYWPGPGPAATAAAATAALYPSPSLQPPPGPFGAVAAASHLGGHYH
The conditions noted are these: protein: recombinant; tags: N-terminal GST; dsDNA, one strand shown. The method, boiled down: as §1

The next experiment concerns the target ETV5 (Homo sapiens, UniProt P41161 1-510). The conditions noted are these: protein: recombinant; tags: N-terminal GST; dsDNA, one strand shown. The method, boiled down:
as §1

The target in a further experiment is HSF1 (Homo sapiens, UniProt Q00613 1-529). The following applies: protein: recombinant; tags: N-terminal GST; chain copies: 3; dsDNA, one strand shown. The method, boiled down: as §1
HSF1, sequence (Q00613 whole entry): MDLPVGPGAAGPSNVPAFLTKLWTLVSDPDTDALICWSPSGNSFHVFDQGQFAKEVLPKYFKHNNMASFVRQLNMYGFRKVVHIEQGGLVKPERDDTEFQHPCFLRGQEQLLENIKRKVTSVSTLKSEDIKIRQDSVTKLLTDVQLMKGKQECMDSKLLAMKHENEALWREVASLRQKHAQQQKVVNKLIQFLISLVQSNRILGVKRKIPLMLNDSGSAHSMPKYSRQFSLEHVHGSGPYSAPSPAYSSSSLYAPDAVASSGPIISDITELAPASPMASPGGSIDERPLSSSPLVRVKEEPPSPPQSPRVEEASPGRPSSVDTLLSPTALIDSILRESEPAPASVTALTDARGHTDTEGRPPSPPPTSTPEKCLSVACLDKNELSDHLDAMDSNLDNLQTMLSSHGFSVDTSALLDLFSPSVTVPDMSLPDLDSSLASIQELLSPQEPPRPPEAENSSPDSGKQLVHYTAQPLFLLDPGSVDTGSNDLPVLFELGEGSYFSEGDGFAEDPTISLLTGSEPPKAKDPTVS
In the next experiment the target is ELF4 (Homo sapiens, UniProt Q99607 1-663). The conditions noted are these: protein: recombinant; tags: N-terminal GST; dsDNA, one strand shown. Put shortly:
as §1

A further experiment has as its target T7, ELK4 (Homo sapiens, UniProt P28324-2 1-405).
T7 sequence: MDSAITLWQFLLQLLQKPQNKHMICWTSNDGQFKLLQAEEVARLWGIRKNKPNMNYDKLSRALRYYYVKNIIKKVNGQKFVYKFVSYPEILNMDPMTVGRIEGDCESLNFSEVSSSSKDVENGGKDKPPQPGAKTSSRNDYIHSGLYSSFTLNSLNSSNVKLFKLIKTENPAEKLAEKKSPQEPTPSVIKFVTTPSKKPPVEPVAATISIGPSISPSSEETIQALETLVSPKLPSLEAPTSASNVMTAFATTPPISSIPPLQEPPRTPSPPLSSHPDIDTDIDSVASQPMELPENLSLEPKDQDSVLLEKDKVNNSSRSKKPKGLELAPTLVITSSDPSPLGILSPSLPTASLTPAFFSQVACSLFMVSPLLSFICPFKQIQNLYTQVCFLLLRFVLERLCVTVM
The conditions noted are these: protein: recombinant; tags: N-terminal GST; dsDNA, one strand shown. Put shortly: as §1

Another experiment concerns the target T8, ETV2 (Homo sapiens, UniProt O00321 1-342).
T8 sequence: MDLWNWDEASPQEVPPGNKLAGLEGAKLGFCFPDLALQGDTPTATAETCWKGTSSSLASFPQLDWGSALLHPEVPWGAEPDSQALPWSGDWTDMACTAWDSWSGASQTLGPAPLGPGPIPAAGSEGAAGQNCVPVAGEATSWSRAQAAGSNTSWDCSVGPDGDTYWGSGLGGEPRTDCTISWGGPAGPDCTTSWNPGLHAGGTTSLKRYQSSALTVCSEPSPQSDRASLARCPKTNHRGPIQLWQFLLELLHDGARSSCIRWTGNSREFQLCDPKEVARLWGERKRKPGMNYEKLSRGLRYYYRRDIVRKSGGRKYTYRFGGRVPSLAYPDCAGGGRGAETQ
The conditions noted are these: protein: recombinant; tags: N-terminal GST; dsDNA, one strand shown. Put shortly: as §1

A further experiment deals with T9, ELF3 (Homo sapiens, UniProt P78545 1-371).
T9 sequence: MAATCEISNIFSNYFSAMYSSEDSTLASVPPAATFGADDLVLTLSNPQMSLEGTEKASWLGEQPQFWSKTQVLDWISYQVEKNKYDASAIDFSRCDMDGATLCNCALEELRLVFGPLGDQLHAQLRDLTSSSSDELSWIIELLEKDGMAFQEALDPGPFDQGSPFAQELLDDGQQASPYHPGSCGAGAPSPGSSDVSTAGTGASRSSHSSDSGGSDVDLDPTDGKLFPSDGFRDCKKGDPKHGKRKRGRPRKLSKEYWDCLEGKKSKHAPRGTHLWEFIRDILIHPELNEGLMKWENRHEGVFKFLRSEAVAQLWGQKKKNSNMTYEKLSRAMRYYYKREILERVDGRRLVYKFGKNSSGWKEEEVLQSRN
The conditions noted are these: protein: recombinant; tags: N-terminal GST; dsDNA, one strand shown. Put shortly:
as §1

The target in the next experiment is CRX (Homo sapiens, UniProt O43186 1-299). The conditions noted are these: protein: recombinant; tags: N-terminal GST; dsDNA, one strand shown. The method, boiled down:
as §1

The next experiment addresses ETV1 (Homo sapiens, UniProt P50549 1-477). The conditions noted are these: protein: recombinant; tags: N-terminal GST; dsDNA, one strand shown. Put shortly: as §1

ETV1, sequence (P50549 whole entry): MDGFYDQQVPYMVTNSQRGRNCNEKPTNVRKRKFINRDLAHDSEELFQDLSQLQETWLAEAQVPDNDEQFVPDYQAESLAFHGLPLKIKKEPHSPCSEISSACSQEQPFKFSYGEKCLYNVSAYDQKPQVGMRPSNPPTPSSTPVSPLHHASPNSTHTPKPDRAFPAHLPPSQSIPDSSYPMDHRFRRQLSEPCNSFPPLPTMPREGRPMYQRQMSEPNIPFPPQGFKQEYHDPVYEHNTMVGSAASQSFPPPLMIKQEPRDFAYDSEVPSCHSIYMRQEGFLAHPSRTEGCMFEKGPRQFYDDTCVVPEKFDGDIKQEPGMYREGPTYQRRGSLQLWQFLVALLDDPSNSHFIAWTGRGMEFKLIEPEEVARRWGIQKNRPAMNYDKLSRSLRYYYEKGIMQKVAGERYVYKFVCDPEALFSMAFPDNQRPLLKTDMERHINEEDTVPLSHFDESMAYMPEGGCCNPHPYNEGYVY
ETV5, sequence (P41161 whole entry): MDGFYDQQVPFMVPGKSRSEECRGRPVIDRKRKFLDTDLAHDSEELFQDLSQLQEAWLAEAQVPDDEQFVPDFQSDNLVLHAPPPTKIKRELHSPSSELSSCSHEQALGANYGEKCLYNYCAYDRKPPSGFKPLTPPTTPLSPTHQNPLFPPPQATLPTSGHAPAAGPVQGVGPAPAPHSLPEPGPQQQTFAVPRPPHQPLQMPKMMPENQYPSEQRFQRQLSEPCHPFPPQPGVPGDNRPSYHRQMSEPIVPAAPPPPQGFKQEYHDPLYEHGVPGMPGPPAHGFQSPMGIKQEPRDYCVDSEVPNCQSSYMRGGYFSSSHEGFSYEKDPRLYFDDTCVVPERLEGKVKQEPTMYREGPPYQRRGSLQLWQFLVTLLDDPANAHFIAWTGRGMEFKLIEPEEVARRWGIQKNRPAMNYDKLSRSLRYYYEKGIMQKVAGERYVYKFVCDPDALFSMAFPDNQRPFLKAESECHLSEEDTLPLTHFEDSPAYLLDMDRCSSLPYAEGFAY
ELF4, sequence (Q99607 whole entry): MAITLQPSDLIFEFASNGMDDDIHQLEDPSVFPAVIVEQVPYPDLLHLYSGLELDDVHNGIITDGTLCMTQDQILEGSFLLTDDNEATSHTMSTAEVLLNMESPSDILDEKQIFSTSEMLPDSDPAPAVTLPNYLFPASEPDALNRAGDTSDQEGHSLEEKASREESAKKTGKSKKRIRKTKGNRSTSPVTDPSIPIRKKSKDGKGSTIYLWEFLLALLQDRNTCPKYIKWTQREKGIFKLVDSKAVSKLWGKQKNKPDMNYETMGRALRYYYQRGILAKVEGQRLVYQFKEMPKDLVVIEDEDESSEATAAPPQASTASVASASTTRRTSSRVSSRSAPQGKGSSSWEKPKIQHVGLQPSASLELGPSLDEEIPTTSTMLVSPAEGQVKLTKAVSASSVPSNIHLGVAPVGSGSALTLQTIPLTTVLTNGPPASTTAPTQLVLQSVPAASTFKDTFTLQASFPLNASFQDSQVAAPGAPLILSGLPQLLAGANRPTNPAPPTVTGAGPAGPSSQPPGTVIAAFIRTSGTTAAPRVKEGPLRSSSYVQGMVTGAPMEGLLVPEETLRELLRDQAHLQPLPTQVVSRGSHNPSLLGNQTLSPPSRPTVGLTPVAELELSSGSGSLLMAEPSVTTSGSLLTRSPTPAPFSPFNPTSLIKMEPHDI
ELF1, sequence (P32519 whole entry): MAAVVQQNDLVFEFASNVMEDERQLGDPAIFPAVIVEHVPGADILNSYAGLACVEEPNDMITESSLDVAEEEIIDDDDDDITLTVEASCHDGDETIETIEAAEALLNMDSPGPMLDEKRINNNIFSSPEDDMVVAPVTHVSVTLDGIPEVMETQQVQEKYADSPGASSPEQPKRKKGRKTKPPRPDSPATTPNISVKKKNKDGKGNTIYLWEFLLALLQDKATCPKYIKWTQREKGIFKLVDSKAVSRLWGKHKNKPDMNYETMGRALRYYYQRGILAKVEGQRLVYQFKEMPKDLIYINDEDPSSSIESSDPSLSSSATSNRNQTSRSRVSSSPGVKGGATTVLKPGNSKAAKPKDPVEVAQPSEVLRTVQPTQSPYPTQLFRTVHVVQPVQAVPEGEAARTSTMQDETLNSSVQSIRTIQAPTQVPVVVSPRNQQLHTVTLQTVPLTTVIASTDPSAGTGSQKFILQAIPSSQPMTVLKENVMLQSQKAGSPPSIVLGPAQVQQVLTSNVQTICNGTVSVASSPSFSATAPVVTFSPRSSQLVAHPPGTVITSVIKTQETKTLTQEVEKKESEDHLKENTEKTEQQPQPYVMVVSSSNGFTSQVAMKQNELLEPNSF
CRX, sequence (O43186 whole entry): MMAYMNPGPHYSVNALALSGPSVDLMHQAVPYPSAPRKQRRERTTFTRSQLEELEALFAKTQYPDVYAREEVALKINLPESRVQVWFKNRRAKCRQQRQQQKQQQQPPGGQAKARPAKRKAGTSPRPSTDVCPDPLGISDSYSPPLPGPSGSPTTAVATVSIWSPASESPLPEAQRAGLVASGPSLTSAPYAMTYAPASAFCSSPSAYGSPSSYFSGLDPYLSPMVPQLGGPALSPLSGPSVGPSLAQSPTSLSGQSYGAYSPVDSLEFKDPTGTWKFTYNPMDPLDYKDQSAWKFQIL

As to AGCTAA, the binding signal was 1.08 fold enrichment (6-mer frequency, TF over GST control) with FLI1; 1.05 fold enrichment (6-mer frequency, TF over GST control) with ELK1; 1.06 fold enrichment (6-mer frequency, TF over GST control) with ERG; 1.02 fold enrichment (6-mer frequency, TF over GST control) in the experiment with ELF1; 1.08 fold enrichment (6-mer frequency, TF over GST control) in the experiment with EHF; 1.08 fold enrichment (6-mer frequency, TF over GST control) with SPI1. Further, the binding signal with SPIB was 1.01 fold enrichment (6-mer frequency, TF over GST control); with ELK3 it was 1.01 fold enrichment (6-mer frequency, TF over GST control); with FEV, 1.03 fold enrichment (6-mer frequency, TF over GST control); with ETV5, 1.06 fold enrichment (6-mer frequency, TF over GST control); with HSF1, 1.27 fold enrichment (6-mer frequency, TF over GST control); in the experiment with ELF4 it was 1.14 fold enrichment (6-mer frequency, TF over GST control). Moreover, the binding signal is 1.1 fold enrichment (6-mer frequency, TF over GST control) with ELK4; 1.01 fold enrichment (6-mer frequency, TF over GST control) in the experiment with ETV2; 1.09 fold enrichment (6-mer frequency, TF over GST control) with ELF3; 1.65 fold enrichment (6-mer frequency, TF over GST control) with CRX; 1.1 fold enrichment (6-mer frequency, TF over GST control) with ETV1.
